This is a sample that favours compounds with a hit; in the whole collection about 19% have one here.
IL1B secr inh – blocks inflammasome-driven IL-1 beta release; 360,000 compounds, 4.7% hits; THP-1 LPS/ATP IL-1B secretion, AlphaLISA, 16 h; stronger effect = lower value; activity change, % at 57.5 µM; in the data active = activity change below about -50%; inconclusive = mostly about -30% to -49%
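THP-1 cells pretreated 1 hr with compounds (up to 57.5 uM final), then stimulated with LPS (250 ng/mL final) plus ATP (1.25 mM final); secreted IL-1B measured by AlphaLISA after 16 hr, decreased signal indicating inhibition.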
HT1080 IDH1KD tx – kills HT-1080 cells with IDH1 knockdown; HT-1080 IDH1 knockdown viability, ATP luminescence, 48 h; Potency, µM (highest dose often 46.1 µM), inactives show at the highest dose activity, negative = toxicity, most hits filed as cytotoxic; 360,000 compounds, 2% hits;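 note: potency is the fitted concentration of half-maximal effect; 0% = DMSO wells and -100% = cell-free medium wells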
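Luminescent ATP read-out (CellTiter-Glo, 10 min at room temperature) after 48 h compound exposure at 37 °C gave viability of IDH1-knockdown HT-1080 cells. Activity was normalised to DMSO and cell-free wells, then fitted as concentration-response curves.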
DT40 TDP1 no CPT – qHTS for Inhibitors of human tyrosyl-DNA phosphodiesterase 1 (TDP1): qHTS in cells in absence of CPT. DT40 Tdp1-/- hTDP1 cells, no CPT, ATP luminescence, 48 h. Potency, µM (series often up to 46.2 µM), without a hit: at the highest dose activity change, negative = growth inhibition, most hits filed as inhibitors. 420,000 compounds, 15% hits. AID 686978, 2013; note: potency is the fitted concentration of half-maximal effect; nearly all actives have a fitted effect of over 55% in size
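Luminescent ATP content (CellTiter-Glo) served as the growth readout. Knockout chicken DT40 cells expressing human TDP1 were exposed to compounds without camptothecin for a minimum 48 hr at 37 °C.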
TDP1 cell CPT – growth inhibition of DT40 Tdp1-/-;hTDP1 cells with camptothecin (screen for TDP1 inhibitors) | AID 686979 | Potency, µM (top dose mostly 46.2 µM), without a hit: top-dose activity change, negative = growth inhibition, most hits filed as inhibitors | chicken DT40 Tdp1-/-;hTDP1 cells + 20 nM CPT, ATP luminescence, 48 h | 420,000 compounds, 12% hits; note: potency is the fitted concentration of half-maximal effect; nearly all actives have a fitted effect of over 55% in size
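Chicken DT40 Tdp1-/- cells complemented with human TDP1, 400 cells/well, exposed to compounds plus 20 nM camptothecin for at least 48 h at 37 C; viability read as ATP content by CellTiter-Glo luminescence.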
HT1080-NT tox – kills 2HG-producing HT-1080-NT fibrosarcoma cells; 360,000 compounds, 1.6% hits; HT-1080-NT fibrosarcoma viability, CellTiter-Glo ATP luminescence, 48 h; AID 686970; Potency, µM (series often up to 46.1 µM), for the others: at the top dose activity, negative = less viability, usual class: cytotoxic;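 note: NT is the 2HG producing partner of a matched IDH1 knockdown line; potency is the fitted concentration of half-maximal effect; 0% = DMSO-treated cells and -100% = media-only wells without cells; nearly all actives have a fitted effect of over 55% in size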
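750 cells/well, RPMI + 5% FBS; 2 h settle, compound pin-transfer, 48 h at 37 degrees C. CellTiter-Glo 10 min RT, luminescence. Normalized to DMSO and media-only wells.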
* = called active by the depositor; i = inactive; ? = inconclusive; . = no result shown. Unless noted, calls come from the whole dose curve; as a rule, active = well fitted curve in the direction sought with a large enough effect; inconclusive = small, poorly fitted or top-dose-only effect, or another doubt; inactive = no such curve, though single readings can be large; an effect the other way counts as inactive or inconclusive. Unless noted, % is set by controls: 0 for no effect and ±100 for the full control effect.

SMILES	IL1B secr inh	HT1080 IDH1KD tx	DT40 TDP1 no CPT	TDP1 cell CPT	HT1080-NT tox
CC(C)=CCN1CCN(Cc2cccnc2)CC1CCO (stereo not drawn)	16.8	9.8%	21.2%	5.3%	21.5%
Cc1cc(OCC(=O)NCC(c2cccs2)N2CCOCC2)ccc1C(C)C (stereo not drawn)	-57.3*	-13.3%	?	?	-18.6%
O=C(/C=C/[C@H]1O[C@@H](n2ccc(=O)[nH]c2=O)[C@H](O)[C@@H]1O)NCCN1CCCC1	42.2	24.8%	-6.4%	-0.3%	17.3%
CC1(C(=O)Nc2ccc(Cl)c(Cl)c2)CCN1C(=O)Cc1cccc2ccccc12 (stereo not drawn)	-21.0	?	?	?	-19.9%
C/C(=N\NC(=O)Cn1ccc(C(F)(F)F)n1)c1ccco1	6.1	12.8%	4.3%	3.2%	25.0%
C/C=C/c1ccc(OCCOCCOc2cccc3cccnc23)c(OC)c1	0.0	-12.7%	14.6µM*	23.1µM*	-12.4%
CC(C)COC(=O)NCCCOC(=O)Nc1ccccc1	-0.6	-8.5%	?	?	-1.3%
NNC(=O)[C@H](Cc1ccccc1)NC(=O)NCCc1ccccc1	-0.5	12.5%	23.6%	-6.0%	7.7%
CCN(C(=O)C1CCC(CNS(=O)(=O)c2cccc3nsnc23)CC1)c1ccc(C)c(C)c1 (stereo not drawn)	.	.	25.9µM*	?	.
CN1CCCN(S(=O)(=O)c2ccc(Cl)c(Cl)c2)CC1	9.5	-3.4%	-7.9%	-20.4%	-14.8%
O=C(c1cc(-c2ccccc2)n[nH]1)N1CCc2c([nH]c3ccccc23)C1c1ccccn1 (stereo not drawn)	-64.7*	?	20.6µM*	18.4µM*	?
Cc1noc(-c2ccc(NCc3ccccc3)c([N+](=O)[O-])c2)n1	.	.	?	18.4µM*	.
CC(C)Cc1cc(C(=O)Nc2ccc(Br)cc2)no1	-3.2	-7.1%	9.3%	2.7%	1.4%
CCC/C=C(\CCC)C(NS(=O)(=O)c1cccc2cccnc12)c1ccc(C(=O)OC)cc1 (stereo not drawn)	-6.3	?	23.1µM*	?	-17.6%
COCc1ccc2oc(C(=O)O)cc2c1	17.7	15.4%	23.1µM*	11.6µM*	18.9%
CC1Cc2nc(SCC(=O)N3CCN(c4ccccc4)CC3)n(CCc3ccccc3)c(=O)c2S1 (stereo not drawn)	-20.2	2.9%	13µM*	18.4µM*	-26.0%
Cc1ccc(S(=O)(=O)NCCC(=O)Nc2cccc(Cl)c2)cc1	-15.8	5.6%	-0.3%	-9.2%	7.9%
O=C(O)c1nc(-c2ccccc2)c(C(=O)NC2CC2)[nH]1	-14.5	19.9%	7.2%	-3.1%	25.6%
Cc1nc(-c2ccc(F)cc2)sc1CCNC(=O)c1cccs1	.	.	?	20.6µM*	.
c1ccc(-c2nc3nonc3nc2-c2ccccc2)cc1	23.4	?	13µM*	20.6µM*	-26.7%
CCc1ccc(NC(=O)CNC(=O)Cn2c(C)cc3ccccc3c2=O)cc1	.	.	-2.4%	-1.2%	.
Cc1n[nH]c(=O)c2c(NC(=O)CSc3nncs3)oc(C)c12	22.1	3.4%	-5.1%	-0.5%	-0.7%
CCc1nc2c(OCc3cccc(Cl)c3)cccn2c1N(C)C(C)=O	-19.3	4.6%	?	?	10.3%
CNC[C@H]1OCc2ccccc2-c2ccccc2C(=O)N([C@@H](C)CO)C[C@H]1C	9.5	-1.9%	-6.2%	5.1%	-0.6%
CC1(C)C(=O)NC2=C1C(=O)C(=O)c1ccccc12	.	.	0.944µM*	1.33µM*	.
SMILES	IL1B secr inh	HT1080 IDH1KD tx	DT40 TDP1 no CPT	TDP1 cell CPT	HT1080-NT tox
CCOC(=O)N1CCN(C(=O)CS(=O)(=O)c2cn(Cc3ccc(Cl)cc3)c3ccccc23)CC1	14.2	-1.7%	16.4µM*	23.1µM*	-2.9%
COc1ccc(NC(=O)CCc2nnc3ccc(N4CCC(C)CC4)nn23)cc1	-4.1	14.1%	?	?	9.1%
CCN1CCN(CCC(=O)Nc2ccccc2C)CC1	8.2	4.2%	?	?	-7.8%
COc1ccc(N(C(=O)c2ccc(S(=O)(=O)N3CCCC3)cc2)C2C=CS(=O)(=O)C2)cc1 (stereo not drawn)	-5.4	8.2%	-6.8%	-10.2%	4.8%
Cc1ccc2oc3c(c(=O)c2c1)C(c1cccc(O)c1)N(Cc1ccccc1Cl)C3=O (stereo not drawn)	.	.	18.4µM*	?	.
COc1ccccc1CNC(=O)c1cc(-c2cccnc2)nc2ccccc12	14.8	-12.4%	?	?	-3.6%
CC1CC(C)CN(S(=O)(=O)c2ccc(NC(=O)C3CSC4(C)CCC(=O)N34)cc2)C1 (stereo not drawn)	?	-11.2%	?	23.1µM*	-1.3%
O=C(NCc1nnc(SCC(=O)N2CCC(Cc3ccccc3)CC2)o1)c1ccccc1F	1.2	-4.6%	16.4µM*	?	-15.0%
O=C(Cn1cnc([N+](=O)[O-])n1)c1ccc(O)c(O)c1	47.2	-2.7%	-10.1%	-15.6%	-11.3%
CCOC(=O)c1cc(C)n(CC2CCC(C(=O)Nc3cccc(Cl)c3)CC2)c1C (stereo not drawn)	.	.	16.4µM*	?	.
COc1ccc(C(=O)NC2CC(C)(C)Cc3c2cnn3-c2ccccc2C)c(OC)c1OC (stereo not drawn)	i	-1.4%	16.4µM*	23.1µM*	2.2%
Cc1sc2c(c1C)CN(CCN1CCOCC1)CN2C(=O)c1ccccc1	5.0	19.6%	20.4%	-15.5%	7.3%
CC(Nc1ccccc1N1CCCCC1)C(=O)N1CCc2ccccc21 (stereo not drawn)	-21.8	-8.6%	16.4µM*	?	15.7%
O=C(N/N=C/c1ccc(O)c(O)c1)N/N=C/c1ccc(O)c(O)c1	10.7	-20.2%	?	-20.8%	-10.8%
COc1ccc(C2c3c(-c4ccccc4O)n[nH]c3C(=O)N2Cc2ccco2)cc1 (stereo not drawn)	-74.8*	?	?	?	?
CC(=O)c1cc(-c2ccc(F)cc2)n(CCC(=O)NC(C)(C)C)c1C	26.8	0.5%	12.1%	9.1%	5.5%
O=C(COC(=O)C1CC1)Nc1ccc2c(c1)OCO2	2.2	16.8%	-11.6%	17.8%	9.1%
CCc1ccc(NS(=O)(=O)c2ccc(OC)c3ncccc23)cc1	27.3	-14.6%	-5.7%	?	-14.6%

Screens (PubChem)
